Measurements published in PubChem BioAssay (Tox21).
Values joined by “and” are separate entries in the source; they are usually repeats but may differ in a detail not shown here. Equal entries are not always repeated. Records with an inconclusive call do not appear. Where a call stands in place of a potency, no number is given. A structure can be active in one record and inactive in another. Active and inactive are the calls of the source. Unless noted, calls follow the shape of the dose curve; as a rule, active = well fitted curve in the direction sought with a large enough effect in the repeat runs; inconclusive = weak or mixed curves; inactive = no such curve, though single readings can be large; an effect the other way counts as inactive or inconclusive.

Assays:
[1] = qHTS assay for small molecule agonists of the p53 signaling pathway (AID 651631; calls by dose curve; also: nearly all actives have a fitted effect of over 15% in size)
Procedure, shortened: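 We treat p53RE-bla HCT-116 cells with compounds for 16 h at 37 °C, add LiveBLAzer B/G FRET substrate for 2 h at room temperature, and measure fluorescence intensity.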

[2] = qHTS assay for small molecules that induce genotoxicity in human embryonic kidney cells expressing luciferase-tagged ATAD5 (AID 651632); also: nearly all actives have a fitted effect of over 15% in size
Procedure, shortened: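 Test compounds were delivered by pin tool onto HEK293T reporter cells (2,000/well) expressing ATAD5 fused to luciferase. After 16 hr at 37C, 5% CO2, Amplite was added for 30 min at room temperature and luminescence was measured.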

[3] = qHTS assay for small molecules that induce genotoxicity in human embryonic kidney cells expressing luciferase-tagged ATAD5 - cell viability (AID 651634; calls by dose curve; also: nearly all actives have a fitted effect of over 25% in size)
Procedure, shortened: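 Quantitative high-throughput format. HEK293T cells expressing ATAD5 fused to luciferase were plated at 2,000 cells/well and treated 15.5 hr with compound versus DMSO. Viability was determined by fluorescent live-cell protease substrate, 30 min at 37C.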

[4] = qHTS assay for small molecule disruptors of the mitochondrial membrane potential - cell viability (AID 720634; calls by dose curve;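 also: human HepG2 liver cancer cells; series mostly up to about 83 µM; nearly all actives have a fitted effect of over 20% in size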)
Procedure, shortened: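 Same-well counter-screen: following the MMP dye addition, CellTiter-Glo was added to 1 hr compound-treated HepG2 cells and luminescence read after 30 min at room temperature.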

[5] = qHTS assay for small molecule disruptors of the mitochondrial membrane potential (AID 720635)
Procedure, shortened: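 HepG2 cells (2,000/well) attached overnight at 37C, then took compound for 1 hr at 37C, 5% CO2. Mito-MPS dye was added for 30 min; fluorescence was read at 490/535 nm (monomers) and 540/590 nm (aggregates).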

[6] = qHTS assay to test for compound auto fluorescence at 590 nm (red) in HepG2 cells (AID 720674)
Procedure, shortened: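 Rose Bengal sodium served as the red fluorophore standard. HepG2 monolayers (overnight attachment, MEM with 10% FBS) were exposed to test compounds for 1 hr at 37 C and read at Ex 540/Em 590 nm.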

[7] = qHTS assay to test for compound auto fluorescence at 535 nm (green) in HepG2 cells (AID 720675)
[8] = qHTS assay to test for compound auto fluorescence at 460 nm (blue) in HEK293 cells (AID 720678)
Procedure, shortened: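 After cell attachment (4-5 hr, 37C), compounds were pinned onto HEK293 monolayers in 10% dialyzed FBS medium. The blue channel (405/460 nm) was read following overnight culture. Equivalency was calculated against triamterene.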

[9] = qHTS assay to test for compound auto fluorescence at 590 nm (red) in HEK293 cells (AID 720679)
Procedure, shortened: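 Plates of HEK293 cells (10% dialyzed FBS) are treated with 23 nL compound or DMSO vehicle after a 4-5 hr attachment period, incubated overnight at 37C, and read for red fluorescence at 540/590nm.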

[10] = qHTS assay to test for compound auto fluorescence at 535 nm (green) in HEK293 cells (AID 720680)
[11] = qHTS assay to test for compound auto fluorescence at 535 nm (green) in HEK293 cell free culture (AID 720682)
Procedure, shortened: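 Green-channel intensity (Ex/Em 485/535 nm) was recorded from compound-treated wells containing only DMEM with 10% FBS. Fluorescein provided the equivalency standard.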

[12] = qHTS assay to test for compound auto fluorescence at 590 nm (red) in HEK293 cell free culture (AID 720683)
Procedure, shortened: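 Tox21 10K library compounds were pinned into cell-free DMEM with 10% FBS and fluorescence was read at excitation 540 nm. Activity is expressed as Rose Bengal sodium equivalency.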

[13] = qHTS assay to test for compound auto fluorescence at 590 nm (red) in HepG2 cell free culture (AID 720684)
Procedure, shortened: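 Ex 540 / Em 590 nm read of compound in cell-free MEM (10% FBS). Rose Bengal sodium reference.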

[14] = qHTS assay to test for compound auto fluorescence at 535 nm (green) in HepG2 cell free culture (AID 720686)
[15] = qHTS assay to test for compound auto fluorescence at 460 nm (blue) in HepG2 cells (AID 720687)
Procedure, shortened: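 Cells (2,000/well in MEM with 10% FBS) attached overnight at 37 C, then were exposed to compound or DMSO for 1 hr at 37 C, 5% CO2. Fluorescence read at Ex/Em 405/460 nm, expressed as triamterene-equivalent signal.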

[16] = qHTS assay to test for compound auto fluorescence at 460 nm (blue) in HEK293 cell free culture (AID 720681)
Procedure, shortened: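 Test compounds were pinned into cell-free culture medium (DMEM with 10% FBS) and fluorescence was read directly at Ex/Em 405/460 nm. Signals were expressed as fluorescence equivalents of triamterene, with DMSO vehicle as control.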

[17] = qHTS assay to test for compound auto fluorescence at 460 nm (blue) in HepG2 cell free culture (AID 720685)
Procedure, shortened: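 Cell-free plates of MEM plus 10% FBS received 23 nL compound or DMSO vehicle; blue-channel (405/460 nm) intensity scored against triamterene as reference fluorophore.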

[18] = qHTS assay for small molecule agonists of the p53 signaling pathway - cell viability (AID 651633; calls by dose curve;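 also: p53RE-bla HCT reporter cells with a stable beta-lactamase p53 reporter; series mostly up to about 83 µM; nearly all actives have a fitted effect of over 30% in size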)
Procedure, shortened: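 p53RE-bla cells, seeded at 4,000 per well and rested 5 h at 37 C/5% CO2, received compounds in DMSO for 16 h at 37 C. CellTiter-Glo was then added, and luminescence was read after 30 min at room temperature to gauge cytotoxicity.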

[19] = target: Glucocorticoid receptor (Homo sapiens) (UniProt P04150); experiment: qHTS assay to identify small molecule agonists of the glucocorticoid receptor (GR) signaling pathway (AID 720691; active = well fitted activation curve with a large enough effect in the signal ratio in the repeat runs, not every such curve was filed as active; the % refers to the signal ratio; also: potency is read from the fitted curve at half-maximal effect)
Procedure, shortened: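 A HeLa cervical cancer line expressing GR and a glucocorticoid response element-driven beta-lactamase gene is treated with compounds for 18 h; LiveBLAzer B/G FRET substrate is then applied and fluorescence read.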

[20] = target: Glucocorticoid receptor (Homo sapiens) (UniProt P04150); experiment: qHTS assay to identify small molecule antagonists of the glucocorticoid receptor (GR) signaling pathway (AID 720692; active = well fitted inhibition curve with a large enough effect in the signal ratio in the repeat runs, not every such curve was filed as active; the % refers to the signal ratio)
Procedure, shortened: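 GRE-bla HeLa line, dex-stimulated (5 nM final). Compound exposure 18 h, 37 C. Beta-lactamase FRET read after 2 h RT substrate.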

Chain of Glucocorticoid receptor (Homo sapiens) (P04150 whole entry, looked up): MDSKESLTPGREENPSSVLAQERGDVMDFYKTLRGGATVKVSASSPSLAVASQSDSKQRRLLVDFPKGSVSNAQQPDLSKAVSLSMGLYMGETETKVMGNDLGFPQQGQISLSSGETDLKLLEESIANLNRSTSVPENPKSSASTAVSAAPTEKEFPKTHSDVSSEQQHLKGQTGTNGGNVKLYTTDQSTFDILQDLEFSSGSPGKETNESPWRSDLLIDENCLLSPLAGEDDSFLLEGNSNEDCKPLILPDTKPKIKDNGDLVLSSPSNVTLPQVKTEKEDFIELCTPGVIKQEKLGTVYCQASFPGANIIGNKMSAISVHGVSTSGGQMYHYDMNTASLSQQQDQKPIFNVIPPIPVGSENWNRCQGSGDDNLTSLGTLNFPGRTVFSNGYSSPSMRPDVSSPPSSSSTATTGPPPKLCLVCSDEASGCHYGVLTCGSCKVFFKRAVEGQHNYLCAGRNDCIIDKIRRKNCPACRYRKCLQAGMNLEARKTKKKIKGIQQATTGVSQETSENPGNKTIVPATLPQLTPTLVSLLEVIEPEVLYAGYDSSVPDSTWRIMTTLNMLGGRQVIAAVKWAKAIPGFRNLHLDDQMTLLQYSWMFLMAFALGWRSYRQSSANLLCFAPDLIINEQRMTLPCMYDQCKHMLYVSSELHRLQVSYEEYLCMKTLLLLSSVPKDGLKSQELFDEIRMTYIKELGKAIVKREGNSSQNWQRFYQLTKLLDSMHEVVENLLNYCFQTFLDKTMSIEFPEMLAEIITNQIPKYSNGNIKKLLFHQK

Q: For O=S(O)CO, which outcome [1] is on record?
A: inactive

Q: And the Potency [2]?
A: inactive

Q: And the Potency [3]?
A: inactive

Q: And the Potency [4]?
A: inactive

Q: What about the Potency [5] of the same molecule?
A: inactive

Q: What about the outcome [6] of the same molecule?
A: inactive

Q: And the outcome [7]?
A: inactive

Q: What about the outcome [8] of the same molecule?
A: inactive

Q: And the outcome [9]?
A: inactive

Q: What about the outcome [10] of the same molecule?
A: inactive

Q: What about the outcome [11] of the same molecule?
A: inactive

Q: What about the outcome [12] of the same molecule?
A: inactive

Q: What about the outcome [13] of the same molecule?
A: inactive

Q: And the outcome [14]?
A: inactive

Q: What about the outcome [15] of the same molecule?
A: inactive

Q: What does the source list for c1ccc(CC2=NCCN2)cc1?
A: outcome [1]: inactive; Potency [2]: inactive; Potency [3]: inactive; Potency [4]: inactive; Potency [5]: inactive; outcome [7]: inactive; outcome [8]: inactive; outcome [9]: inactive; outcome [10]: inactive; outcome [16]: inactive; outcome [11]: inactive; outcome [12]: inactive; outcome [13]: inactive; outcome [17]: inactive; outcome [14]: inactive; outcome [15]: inactive

Q: Which results are given for Cn1c(N)c(N=O)c(=O)n(C)c1=O?
A: Potency [2]: inactive; outcome [18]: inactive; Potency [3]: inactive; Potency [4]: inactive; Potency [5]: inactive; outcome [6]: inactive; outcome [7]: inactive; outcome [8]: inactive; outcome [9]: inactive; outcome [10]: inactive; outcome [16]: inactive; outcome [11]: inactive; outcome [12]: inactive; outcome [13]: inactive; outcome [17]: inactive; outcome [14]: inactive; outcome [15]: inactive; Potency [19]: inactive; Potency [20]: inactive

Q: Which results are given for CN1CC(=O)NC1=N?
A: outcome [1]: inactive; Potency [2]: inactive; Potency [4]: inactive; Potency [5]: inactive; outcome [6]: inactive; outcome [7]: inactive; outcome [8]: inactive; outcome [9]: inactive; outcome [10]: inactive; outcome [16]: inactive; outcome [11]: inactive; outcome [12]: inactive; outcome [13]: inactive; outcome [17]: inactive; outcome [14]: inactive; outcome [15]: inactive; Potency [19]: inactive; Potency [20]: inactive

Q: With CCN(CC)CCOCCOC(=O)C1(c2ccccc2)CCCC1 as the molecule, how does the outcome [1] read?
A: inactive

Q: And the Potency [2]?
A: inactive

Q: What about the Potency [4] of the same molecule?
A: inactive

Q: And the outcome [6]?
A: inactive

Q: What about the outcome [7] of the same molecule?
A: inactive

Q: And the outcome [8]?
A: inactive

Q: What about the outcome [9] of the same molecule?
A: inactive

Q: And the outcome [10]?
A: inactive

Q: What about the outcome [16] of the same molecule?
A: inactive

Q: What about the outcome [11] of the same molecule?
A: inactive

Q: What about the outcome [12] of the same molecule?
A: inactive

Q: What about the outcome [13] of the same molecule?
A: inactive

Q: What about the outcome [14] of the same molecule?
A: inactive

Q: And the outcome [15]?
A: inactive

Q: What about the Potency [19] of the same molecule?
A: inactive

Q: With COCCc1ccc(OCC(O)CNC(C)C)cc1 (centres undefined) as the molecule, how does the outcome [1] read?
A: inactive

Q: And the Potency [2]?
A: inactive

Q: And the Potency [4]?
A: inactive

Q: What about the Potency [5] of the same molecule?
A: inactive

Q: What about the outcome [6] of the same molecule?
A: inactive

Q: And the outcome [7]?
A: inactive

Q: And the outcome [8]?
A: inactive

Q: And the outcome [9]?
A: inactive

Q: What about the outcome [10] of the same molecule?
A: inactive

Q: What about the outcome [11] of the same molecule?
A: inactive

Q: And the outcome [12]?
A: inactive

Q: What about the outcome [13] of the same molecule?
A: inactive

Q: And the outcome [17]?
A: inactive

Q: And the outcome [14]?
A: inactive

Q: And the outcome [15]?
A: inactive

Q: And the Potency [19]?
A: inactive and 10.7 µM (active)

Q: What about the Potency [20] of the same molecule?
A: inactive

Q: Which outcome [1] does the source give for O=C1CC2CC1C1CCCC21 (centres undefined) here?
A: inactive

Q: What about the outcome [18] of the same molecule?
A: inactive

Q: And the Potency [3]?
A: inactive

Q: And the Potency [4]?
A: inactive

Q: What about the Potency [5] of the same molecule?
A: inactive

Q: And the outcome [6]?
A: inactive

Q: What about the outcome [7] of the same molecule?
A: inactive

Q: What about the outcome [8] of the same molecule?
A: inactive

Q: What about the outcome [9] of the same molecule?
A: inactive

Q: What about the outcome [10] of the same molecule?
A: inactive

Q: What about the outcome [16] of the same molecule?
A: inactive

Q: And the outcome [11]?
A: inactive

Q: And the outcome [12]?
A: inactive

Q: What about the outcome [13] of the same molecule?
A: inactive

Q: What about the outcome [17] of the same molecule?
A: inactive

Q: And the outcome [14]?
A: inactive

Q: What about the outcome [15] of the same molecule?
A: inactive

Q: And the Potency [19]?
A: 54.9 µM (active)

Q: What about the Potency [20] of the same molecule?
A: inactive
